Our source for the growth inhibition values is PubChem BioAssay (NCI).

The nature of assay [1]: NCI Yeast Anticancer Drug Screen. Data for the rad50 strain (AID 155).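 Note: 0% = growth of vehicle-only cultures of the same strain.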 The note with it: S. cerevisiae rad50 strain growth inhibition, hits give high values. The method in brief: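 Genetically altered yeast (DNA repair pathway); compound treatment; growth inhibition vs vehicle ctrl.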
Assay [2] in a line: NCI Yeast Anticancer Drug Screen. Data for the mec2-1 strain (AID 157). As to conditions: S. cerevisiae mec2-1 strain, hits give high values. In outline: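 Readout is yeast growth inhibition, normalised to vehicle-treated controls, in the mec2-1 strain exposed to compound.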
A short description of assay [3]: NCI Yeast Anticancer Drug Screen. Data for the sgs1 mgt1 strain (AID 161).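 Note: 0% = growth of cultures given vehicle only.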 The note with it: S. cerevisiae sgs1 mgt1 strain, hits give high values. In outline:
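Compounds are added to genetically altered yeast, and growth is compared with cultures given vehicle alone to give percent inhibition.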

Assay [4] can be described thus: NCI Yeast Anticancer Drug Screen. Data for the cln2 rad14 strain (AID 165).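 Note: 0% = growth equal to vehicle treated cultures.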 As to conditions: S. cerevisiae cln2 rad14 strain, hits give high values. In outline: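 Relative to vehicle controls, growth inhibition of compound-treated cln2 rad14 yeast was recorded.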
A short description of assay [5]: NCI Yeast Anticancer Drug Screen. Data for the bub3 strain (AID 167). The note with it: S. cerevisiae bub3 mutant strain, hits give high values. In outline:
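Yeast carrying a defined mutation is treated with each compound, and growth is compared with that of vehicle-exposed cells to give inhibition.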

A short description of assay [6]: NCI Yeast Anticancer Drug Screen. Data for the mlh1 rad18 strain (AID 175). The note with it: S. cerevisiae mlh1 rad18 strain growth inhibition, hits give high values. The method in brief:
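Test agents were incubated with a yeast strain of defined genotype (DNA damage repair defect). Inhibition of growth was derived by comparison with vehicle-exposed cultures.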

[7] abbreviates: at 5.0 µM (retest, dose inferred, filed as 0.5).
[8] abbreviates: at 50.0 µM (retest, dose inferred, filed as 5.0).

The structures appear in SMILES notation. The panel holds about 79,000 compounds, 15% with a hit somewhere; the sample as a whole holds those more often. A number with no mark means an inactive call. Activity calls are given as the source filed them. Cut-off read from the data, not from the text of the source: active = growth inhibition above about 70%; inactive = the rest.

As for `Cc1ccc(Cc2nc(=S)[nH][nH]2)cc1`, the growth inhibition is 20% in assay [1] (setting [7]); 19% in assay [1] (setting [8]); 1.6% in assay [1] (at 50.0 µM); -3% in assay [2] (setting [7]); 6% in assay [2] (setting [8]); -38.5% in assay [2] (at 50.0 µM). Moreover, the growth inhibition in assay [3] (setting [7]) was -3%; in assay [3] (setting [8]), 9%; in assay [3] (at 50.0 µM), -2.75%; in assay [4] (setting [7]), 1%; in assay [4] (setting [8]) it was 1%; in assay [4] (at 50.0 µM), -9.2%. The growth inhibition is 8% in assay [5] (setting [7]); 19% in assay [5] (setting [8]); -6.3% in assay [5] (at 50.0 µM); 14% in assay [6] (setting [7]); 21% in assay [6] (setting [8]); -34.8% in assay [6] (at 50.0 µM).

In the case of `Fc1cccc(NC(=S)SCc2ccc(Cl)cc2)c1`, the growth inhibition in assay [1] (setting [7]) was 20%; in assay [1] (setting [8]), 98% (active); in assay [1] (at 50.0 µM) it was 99.4% (active); in assay [2] (setting [7]), 15%; in assay [2] (setting [8]) it was 98% (active); in assay [2] (at 50.0 µM), 99.7% (active). The growth inhibition in assay [3] (setting [7]) was 12%; in assay [3] (setting [8]), 99% (active); in assay [3] (at 50.0 µM), 99.7% (active); in assay [4] (setting [7]), -6%; in assay [4] (setting [8]) it was 99% (active); in assay [4] (at 50.0 µM), 99.5% (active). In addition, the growth inhibition in assay [5] (setting [7]) is 10%; in assay [5] (setting [8]), 98% (active); in assay [5] (at 50.0 µM), 99.5% (active); in assay [6] (setting [7]) it was 23%; in assay [6] (setting [8]), 99% (active); in assay [6] (at 50.0 µM) it was 99.6% (active).

With `CC(C)C1COC(c2ccc3ccccc3c2-c2c(O[Si](C)(C)C(C)(C)C)ccc3ccccc23)=N1` (stereo not given), the growth inhibition was 20% in assay [1] (setting [7]); 20% in assay [1] (setting [8]); 93.2% (active) in assay [1] (at 50.0 µM); 14% in assay [2] (setting [7]); 14% in assay [2] (setting [8]); 92% (active) in assay [2] (at 50.0 µM). Further, the growth inhibition is 12% in assay [3] (setting [7]); 12% in assay [3] (setting [8]); 92.8% (active) in assay [3] (at 50.0 µM); 13% in assay [4] (setting [7]); 13% in assay [4] (setting [8]); 92.7% (active) in assay [4] (at 50.0 µM). Also, the growth inhibition in assay [5] (setting [7]) was 8%; in assay [5] (setting [8]), 8%; in assay [5] (at 50.0 µM), 91.3% (active); in assay [6] (setting [7]) it was 4%; in assay [6] (setting [8]), 4%; in assay [6] (at 50.0 µM), 91.2% (active).

As for `O=C(O/N=C(/Cc1ccccc1)c1ccccc1)c1ccccc1`, the growth inhibition in assay [1] (setting [7]) is -15%; in assay [1] (setting [8]), 63%; in assay [1] (at 50.0 µM), 90.3% (active); in assay [2] (setting [7]), -10%; in assay [2] (setting [8]), 72% (active); in assay [2] (at 50.0 µM) it was 28.1%. The growth inhibition in assay [3] (setting [7]) was -1%; in assay [3] (setting [8]), 76% (active); in assay [3] (at 50.0 µM), 88.8% (active); in assay [4] (setting [7]), -6%; in assay [4] (setting [8]), 92% (active); in assay [4] (at 50.0 µM), 43.6%. In addition, the growth inhibition in assay [5] (setting [7]) is -17%; in assay [5] (setting [8]) it was 66%; in assay [5] (at 50.0 µM), 18.4%; in assay [6] (setting [7]), 3%; in assay [6] (setting [8]), 87% (active); in assay [6] (at 50.0 µM) it was 93.2% (active).

For the molecule `Cc1ccc(C)c2[nH]c(-c3ccccc3)cc12`, the growth inhibition is -1% in assay [1] (setting [7]); 99% (active) in assay [1] (setting [8]); 99.3% (active) in assay [1] (at 50.0 µM); -37% in assay [2] (setting [7]); 99% (active) in assay [2] (setting [8]); 99.2% (active) in assay [2] (at 50.0 µM). Also, the growth inhibition in assay [3] (setting [7]) was 0%; in assay [3] (setting [8]), 99% (active); in assay [3] (at 50.0 µM) it was 99.3% (active); in assay [4] (setting [7]), 0%; in assay [4] (setting [8]), 99% (active); in assay [4] (at 50.0 µM), 99.1% (active). In addition, the growth inhibition in assay [5] (setting [7]) was -5%; in assay [5] (setting [8]), 99% (active); in assay [5] (at 50.0 µM), 99.2% (active); in assay [6] (setting [7]), -1%; in assay [6] (setting [8]) it was 99% (active); in assay [6] (at 50.0 µM), 99.2% (active).

Take `O=C1c2cccc3cccc(c23)C1(Br)Br`: the growth inhibition was 36% in assay [1] (setting [7]); 99% (active) in assay [1] (setting [8]); 68% in assay [1] (at 50.0 µM); 20% in assay [2] (setting [7]); 99% (active) in assay [2] (setting [8]); 23.4% in assay [2] (at 50.0 µM). For the same molecule, the growth inhibition is 45% in assay [3] (setting [7]); 98% (active) in assay [3] (setting [8]); 70.8% (active) in assay [3] (at 50.0 µM); 37% in assay [4] (setting [7]); 95% (active) in assay [4] (setting [8]); 56.1% in assay [4] (at 50.0 µM). The growth inhibition in assay [5] (setting [7]) is 26%; in assay [5] (setting [8]), 97% (active); in assay [5] (at 50.0 µM) it was 55.6%; in assay [6] (setting [7]) it was 54%; in assay [6] (setting [8]), 99% (active); in assay [6] (at 50.0 µM) it was 67.8%.

For `Nc1nnc2nc(CC(=O)c3ccccc3)/c(=C/C(=O)c3ccccc3)n12`, the growth inhibition is -21% in assay [1] (setting [7]); -10% in assay [1] (setting [8]); -14.1% in assay [1] (at 50.0 µM); -11% in assay [2] (setting [7]); -20% in assay [2] (setting [8]); 9.4% in assay [2] (at 50.0 µM). Besides, the growth inhibition in assay [3] (setting [7]) is -23%; in assay [3] (setting [8]), -6%; in assay [3] (at 50.0 µM), 1.05%; in assay [4] (setting [7]), -17%; in assay [4] (setting [8]), -16%; in assay [4] (at 50.0 µM), 28.6%. The growth inhibition in assay [5] (setting [7]) was 5%; in assay [5] (setting [8]) it was -5%; in assay [5] (at 50.0 µM) it was -4.95%; in assay [6] (setting [7]) it was -21%; in assay [6] (setting [8]), -9%; in assay [6] (at 50.0 µM), -0.3%.

As to `CC[n+]1cnc(N)c2c(-c3ccc(Cl)cc3)cn(-c3ccc(C)cc3)c21`, the growth inhibition in assay [1] (setting [7]) is -2%; in assay [1] (setting [8]) it was 98% (active); in assay [1] (at 50.0 µM) it was 93.1% (active); in assay [2] (setting [7]) it was -4%; in assay [2] (setting [8]) it was 99% (active); in assay [2] (at 50.0 µM), 95.5% (active). Moreover, the growth inhibition in assay [3] (setting [7]) was -6%; in assay [3] (setting [8]) it was 99% (active); in assay [3] (at 50.0 µM), 97.9% (active); in assay [4] (setting [7]), -6%; in assay [4] (setting [8]), 98% (active); in assay [4] (at 50.0 µM) it was 46.9%. The growth inhibition in assay [5] (setting [7]) was -1%; in assay [5] (setting [8]), 98% (active); in assay [5] (at 50.0 µM), 80.3% (active); in assay [6] (setting [7]) it was -3%; in assay [6] (setting [8]), 98% (active); in assay [6] (at 50.0 µM) it was 97.8% (active).

As for `Cc1ccc(NC(=O)CCC(=O)CC(=O)C(C)(C)C)cc1C`, the growth inhibition in assay [1] (setting [7]) was 16%; in assay [1] (setting [8]), 7%; in assay [1] (at 50.0 µM), 1.1%; in assay [2] (setting [7]), 2%; in assay [2] (setting [8]) it was -2%; in assay [2] (at 50.0 µM), -14.3%. Also, the growth inhibition in assay [3] (setting [7]) is 13%; in assay [3] (setting [8]) it was 3%; in assay [3] (at 50.0 µM) it was -13.8%; in assay [4] (setting [7]) it was -5%; in assay [4] (setting [8]), 4%; in assay [4] (at 50.0 µM) it was 34.8%. Moreover, the growth inhibition was -6% in assay [5] (setting [7]); 3% in assay [5] (setting [8]); -7.9% in assay [5] (at 50.0 µM); -2% in assay [6] (setting [7]); -4% in assay [6] (setting [8]); -15.7% in assay [6] (at 50.0 µM).

`O=C(c1ccccc1)N(C1CCCCC1)C1CCCCC1`: the growth inhibition was 7% in assay [1] (setting [7]); 97% (active) in assay [1] (setting [8]); 98.1% (active) in assay [1] (at 50.0 µM); 1% in assay [2] (setting [7]); 98% (active) in assay [2] (setting [8]); 98.5% (active) in assay [2] (at 50.0 µM). In addition, the growth inhibition in assay [3] (setting [7]) is 5%; in assay [3] (setting [8]), 97% (active); in assay [3] (at 50.0 µM), 99% (active); in assay [4] (setting [7]) it was -2%; in assay [4] (setting [8]), 95% (active); in assay [4] (at 50.0 µM), 98.9% (active). For the same molecule, the growth inhibition was -3% in assay [5] (setting [7]); 93% (active) in assay [5] (setting [8]); 98% (active) in assay [5] (at 50.0 µM); 5% in assay [6] (setting [7]); 97% (active) in assay [6] (setting [8]); 98.3% (active) in assay [6] (at 50.0 µM).
